Data published in the supplement of paper PMC6555819.

Experiments:
Test in all cases: PBM binding z-score (relative to random genomic background probes); higher = stronger binding; sequences stand for … in GC…GCGATTGACAGCGTAGAATGAAGG
[1] = system: RARb homodimer (NR concentration 270 nM)
Method in brief: (§1)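 The probes on custom Agilent 4×180K protein-binding microarrays were double-stranded, with 34-nt variable regions bearing direct-repeat seeds, single-nucleotide variants, half-site ablations and random human genomic background sequences. Incubation lasted 1 h with ligand-free nuclear receptor dimers in PBS pH 7.4, 2% milk, 0.02% Triton X-100, 1 mM DTT, 0.2 mg/mL BSA and 0.4 mg/ml salmon testes DNA. Antibodies against each partner (one per run) detected bound dimers, and fluorescence scans were regression-normalized. Binding z-scores take the random background probes as reference.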

[2] = system: RARg:RXRa (NR concentration 270 nM, RXRa partner concentration 90 nM)
Method in brief: as §1

[3] = system: RARg homodimer (NR concentration 270 nM)
Method in brief: as §1

[4] = system: RXRa DBDmut IVT, anti-RXR (DBD mutation: RXRa K156A/R161A, NR concentration 90 nM)
Method in brief: as §1

[5] = system: RXRa homodimer (NR concentration 180 nM)
Method in brief: as §1

[6] = system: THRa:RXRa (NR concentration 90 nM, RXRa partner concentration 90 nM)
Method in brief: as §1

[7] = system: THRa homodimer (NR concentration 90 nM)
Method in brief: as §1

[8] = system: VDR homodimer (NR concentration 270 nM)
Method in brief: as §1

| Sequence | PBM binding z-score [1] | PBM binding z-score [2] | PBM binding z-score [3] | PBM binding z-score [4] | PBM binding z-score [5] | PBM binding z-score [6] | PBM binding z-score [7] | PBM binding z-score [8] |
| --- | --- | --- | --- | --- | --- | --- | --- | --- |
| CTACCAAGGTGAACAAAGTCGTTGATTACTATTC | 0.608 | 0.623 | 0.808 | 0.695 | 0.378 | 1.69 | 0.927 | 0.24 |
| TCGAGTAGGTTACCAATTGGGCATTCAGCTTTCT | -0.00589 | 0.186 | -0.124 | 0.484 | 0.205 | -0.0916 | -0.446 | -0.653 |
| GCTTACGGGTCAAAGGTTATACCATGAATAGAAT | 3.74 | 6.93 | 4.71 | 2.59 | 9.41 | 4.17 | 0.206 | 1.77 |
| CCTCACGGGTCACGAGGTTATAGCACGACGAGCG | 3.79 | 5.79 | 5.33 | 1.43 | 6.4 | 3.36 | 1.24 | 2.22 |
| GTAGCAAGGTGAATAGGTCGTTGATGAGTAGGCG | 1.48 | 2.35 | 1.1 | -0.689 | 1.56 | 1.36 | -0.149 | -0.287 |
| TAGCCTAGGTCATTGGGGCAGTATAGTACGCATC | 3.31 | 3.93 | 4.23 | 1.67 | 2.99 | 2.96 | 1.28 | 1.8 |
| GCAGACAGGTGAAACGCAGGTAACTCACGGTGGC | -0.171 | 0.892 | 0.295 | -0.351 | 0.662 | 0.832 | -0.7 | -0.778 |
| AGTCAAAGTTCATCTAGGTAACGTTAGATATGCT | 3.74 | 5.6 | 6.39 | 4.62 | 4.96 | 2.94 | 0.114 | 5.6 |
| GCTCGGAGGACAAGGTCAGAACTTTGTCCGTAGA | 2.83 | 3.15 | 3.26 | 0.38 | 2.6 | 2.67 | 0.989 | 0.595 |
| ATCGAAAGGTCGAGGTGAGTATGGAGAAAGGGAA | 2.76 | 4.21 | 4.51 | 0.698 | 4.17 | 2.84 | 0.743 | 0.435 |
| CGTCAAAGTTCAAGGTACCGTAACAGAAAGCAGC | 3.94 | 5.07 | 6.14 | 4.56 | 4.33 | 2.06 | 0.154 | 3.09 |
| TCTTGTAGATCAGCAGGTTATGAAAGCTGGCCAA | -0.0555 | -0.168 | -0.428 | 0.64 | 0.311 | 0.276 | -0.466 | -0.405 |
| TCTCGGAGGACACGAAAGGTCACAGCTCGACATC | 4.92 | 6.11 | 6.17 | 1.44 | 6.3 | 4.29 | 2.38 | 2.48 |
| ATCTCTAGGTAGGACTCAGTTCAGTGAAGAACGC | 0.778 | 0.159 | 0.0916 | 0.747 | 0.071 | 0.569 | 0.909 | 1.66 |
